# The source made the active and inactive calls. Rule for the calls: active = hit-call score of the fitted dose curve at least 0.9, where 1 is the maximum; inactive = score below 0.9.
# Read-out: Cellular tumor antigen p53 (Homo sapiens) (UniProt P04637)
# Test: LTEA_HepaRG_TP53: Life Technologies and Expression Analysis (LTEA) Assay for Tumor Protein P53 (TP53) using HepaRG (AID 2283537)
# Details: mRNA level, 48 h; actives raise or lower the signal
# Procedure: LTEA_HepaRG is a cell based, multiplexed-readout assay that uses HepaRG, a human liver cell line, with measurements taken at 48 hours after chemical dosing on a 96-well plate.LTEA_HepaRG_TP53 is one of 102 assay component(s) measured in the LTEA HepaRG cell culture assay. It is a marker of Oxidative Stress.Data from the assay component LTEA_HepaRG_TP53 was analyzed into 1 endpoint. This assay endpoint, LTEA_HepaRG_TP53, was analyzed with bidirectional fitting relative to DMSO as the negative control and baseline of activity. Using a type of inducible reporter, measures of mRNA induction for gain or loss-of-signal activity can be used to understand regulation of transcription factor activity. To generalize the intended target to other relatable targets, this assay endpoint is annotated to the dna binding intended target family, where the subfamily is tumor suppressor.
# A total of 1060 chemcials from the ToxCast library were tested in eight-point concentration-response experiments. Cell culture and cytotoxicity assays were conducted at Thermo Fisher Scientific's Custom Services facility (Madison, WI). A single lot of human HepaRG cells (Thermo Fisher Scientific, Frederick, MD) was used for the cell culture experiments. 96-well format collagen type I coated plates of human HepaRG cells were prepared using established methods. Briefly, cryopreserved HepaRG cells were thawed, plated at a density of approximately 100,000 cells/well in HepaRG Thaw, Plate, and General Purpose media (HPRG770, Thermo Fisher Scientific), and incubated for 48 hours. 0.5% DMSO was selected as vehicle control to balance the requisite need of DMSO in HepaRG cultures to maintain differentiation (for example, baseline metabolism, proportions of hepatocytes vs. cholangiocytes), while enabling further hepatic receptor pathway activation (for example, PXR and CAR) in response to chemical exposure. 48 hours after plating, the culture medium was replaced with HepaRG Serum-Free Incudtion Media. Cells were exposed to each test chemical in duplicate and maintained in CO2 incubators for another 48 hours. Chemical plates were thawed to room temperature and 200x concentrations of treatment groups were prepared. 8-point conentration-reponse curves were made with the highest exposure at 100 uM, followed by half-log dilutions, all in 0.5% DMSO. Each test plate contained variouse controls, induction positive controls (1mM phenobarbital), cytotoxicity positive controls ([…] aflatoxin B1), vehicle controls (0.5% DMSO), and total lysis controls (0.5% DMSO). Cell morphology images were taken using an Essen IncuCyte FLR automated microscope, with six 96-well plates imaged in about 24 minutes. Images were captured and exported and JPEG files. Spent culture media was transfered to black-well plates for the LDH assay, and remaining media was sorted at -80 C for later use. Cells were treated with RLT buffer and frozen until shipped for gene expression analysis. Total RNA was isolated from the cell suspension in 75 uL of Buffer RLT (Qiagen, Germantown, MD 20874) by Quintiles/Expression Analysis (Durham, NC) using a custom isolation procedure. Total RNA from each plate well was transferred to a preamplification plate. Fluidigm's 96.96 Dynamic ArrayTM (Fluidigm, Amsterdam, the Netherlands) technology was used for gene expression analyses by quantitative reverse transcription polymerase chain reaction (qRT-PCR, performed by Quintiles/Expression Analysis, Durham, NC)89. Standard TaqManTM Assays (Applied Biosystems/ThermoFisher Scientific, Foster City, CA) were used to assess the expression of 93 genes selected based on their selectivity and sensitivity to important hepatic receptors known to be modulated by environmental chemicals; importance in human hepatocyte functionality; and hepatotoxicity. […]
# Chain of Cellular tumor antigen p53 (Homo sapiens) (P04637 whole entry, looked up): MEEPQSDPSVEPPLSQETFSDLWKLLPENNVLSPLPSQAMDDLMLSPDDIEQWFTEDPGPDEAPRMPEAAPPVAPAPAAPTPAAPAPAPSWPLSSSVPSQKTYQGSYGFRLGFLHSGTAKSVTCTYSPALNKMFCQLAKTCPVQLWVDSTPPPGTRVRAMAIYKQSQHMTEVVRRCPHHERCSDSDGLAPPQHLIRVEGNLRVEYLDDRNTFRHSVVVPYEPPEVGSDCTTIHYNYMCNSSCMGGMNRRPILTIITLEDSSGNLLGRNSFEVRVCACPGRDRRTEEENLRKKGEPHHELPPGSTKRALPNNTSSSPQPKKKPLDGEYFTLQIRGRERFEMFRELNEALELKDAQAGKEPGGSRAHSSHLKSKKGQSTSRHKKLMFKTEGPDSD
Compound,outcome,AC50
CC(COc1ccc(Oc2ccccc2)cc1)Oc1ccccn1 (stereo not given),inactive,–
CCOP(=O)(NC(C)C)Oc1ccc(SC)c(C)c1 (stereo not given),inactive,–
CCCCSP(=O)(SCCCC)SCCCC,inactive,–
CSC1=N[C@@](C)(c2ccccc2)C(=O)N1Nc1ccccc1,–,28.4 µM (active)
CCOC(=O)CC(SP(=O)(OC)OC)C(=O)OCC (stereo not given),inactive,–
CSc1nnc(C(C)(C)C)c(=O)n1N,inactive,–
CN(C)NC(=O)CCC(=O)O,inactive,–
Cc1cc(C2CC2)nc(Nc2ccccc2)n1,inactive,–
CCCCN(CC)c1c([N+](=O)[O-])cc(C(F)(F)F)cc1[N+](=O)[O-],inactive,–
CCCCOC(=O)c1ccccc1C(=O)O,inactive,–
CCOP(=S)(OCC)SCCSCC,inactive,–
C[Si](Cn1cncn1)(c1ccc(F)cc1)c1ccc(F)cc1,inactive,–
CN(C)C(=O)Nc1cccc(C(F)(F)F)c1,inactive,–
Cc1nn(-c2cc(NS(C)(=O)=O)c(Cl)cc2Cl)c(=O)n1C(F)F,inactive,–
CCC(=NOC/C=C/Cl)C1=C(O)CC(C2CCOCC2)CC1=O (stereo not given),inactive,–
CNC(=O)ON=C(C)SC,inactive,–
COc1cc(OC)nc(Sc2cccc(Cl)c2C(=O)O)n1,inactive,–
COP(=O)(NC(C)=O)SC (stereo not given),inactive,–
CNC(=O)ON=C(SC)C(=O)N(C)C,inactive,–
CC(C)N(C(=O)SCC(Cl)=C(Cl)Cl)C(C)C,inactive,–

Compound,outcome,AC50
COc1cccc(C(=O)NN(C(=O)c2cc(C)cc(C)c2)C(C)(C)C)c1C,inactive,–
C#CC(C)(C)NC(=O)c1cc(Cl)cc(Cl)c1,inactive,–
CCOP(=S)(OCC)OC(Cl)C(Cl)(Cl)Cl (stereo not given),inactive,–
C[N+]1(C)CCCCC1,inactive,–
CC(=NC#N)N(C)Cc1ccc(Cl)nc1,inactive,–
CCOP(=O)(OCC)Oc1cc(C)nc(C(C)C)n1,inactive,–
CCC(=O)Nc1ccc(Cl)c(Cl)c1,inactive,–
CCOP(=S)(Oc1cnc(C(C)(C)C)nc1)OC(C)C (stereo not given),inactive,–
CC(C)[C@H](C(=O)O[C@H](C#N)c1cccc(Oc2ccccc2)c1)c1ccc(Cl)cc1,inactive,–
CCOP(=S)(OCC)Oc1ccc2c(C)c(Cl)c(=O)oc2c1,inactive,–
CNC(=O)Oc1cccc2c1OC(C)(C)O2,inactive,–
COP(=O)(OC)SCn1c(=O)oc2cc(Cl)cnc21,inactive,–
O=c1ccc(=O)[nH][nH]1,inactive,–
N#CSCSC#N,inactive,–
FC(F)C(F)(F)OCC(Cn1cncn1)c1ccc(Cl)cc1Cl (stereo not given),–,31.5 µM (active)
CNc1cnn(-c2cccc(C(F)(F)F)c2)c(=O)c1Cl,inactive,–
CCC(CC)Nc1c([N+](=O)[O-])cc(C)c(C)c1[N+](=O)[O-],inactive,–
CON=C(C(=O)OC)c1ccccc1CON=C(C)c1cccc(C(F)(F)F)c1,inactive,–
CSc1nc(NC(C)C)nc(NC(C)C)n1,inactive,–
CC[C@H](C)[C@H]1O[C@]2(C=C[C@@H]1C)C[C@@H]1C[C@@H](C/C=C(\C)[C@@H](O[C@H]3C[C@H](OC)[C@@H](O[C@H]4C[C@H](OC)[C@@H](NC)[C@H](C)O4)[C@H](C)O3)[C@@H](C)/C=C/C=C3\CO[C@@H]4[C@H](O)C(C)=C[C@@H](C(=O)O1)[C@]34O)O2,–,86.7 µM (active)

# — PubChem BioAssay (EPA / NIEHS)
